Data as given in PubChem BioAssay (NCI).
About 83,000 compounds went through this panel and 20% of them were active in at least one assay; those are over-represented in the sample as a whole.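 Single-dose data. Exposure time 48 hours. Values below 10 considered active.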 Unmarked numbers belong to inactive results. Calls of active or inactive are those of the source.

What was measured:
Test in all cases: NCI-60 one-dose screen, 48 h (100 = growth as untreated, 0 = no growth, -100 = all killed)
Details in all cases: 10 µM unless noted
NCI-H23 lung = tested on: NCI-H23 lung
NCI-H226 lung = tested on: NCI-H226 lung
NCI-H322M lung = tested on: NCI-H322M lung
HOP-62 NSCLC = tested on: HOP-62 NSCLC
NCI-H460 lung = tested on: NCI-H460 lung
HOP-92 NSCLC = tested on: HOP-92 NSCLC
NCI-H522 lung = tested on: NCI-H522 lung
A549/ATCC NSCLC = tested on: A549/ATCC NSCLC
786-0 renal = tested on: 786-0 renal
COLO 205 colon = tested on: COLO 205 colon
DU-145 prostate = tested on: DU-145 prostate
K-562 leukemia = tested on: K-562 leukemia
MALME-3M melanoma = tested on: MALME-3M melanoma
MDA-MB-231 breast = tested on: MDA-MB-231 breast
RXF 393 renal = tested on: RXF 393 renal
SF-268 CNS = tested on: SF-268 CNS
SF-295 CNS = tested on: SF-295 CNS
SF-539 CNS = tested on: SF-539 CNS
UACC-257 melanoma = tested on: UACC-257 melanoma
M14 melanoma = tested on: M14 melanoma

Structure (SMILES)	growth (NCI-H23 lung)	growth (NCI-H226 lung)	growth (NCI-H322M lung)	growth (HOP-62 NSCLC)	growth (NCI-H460 lung)	growth (HOP-92 NSCLC)	growth (NCI-H522 lung)	growth (A549/ATCC NSCLC)	growth (786-0 renal)	growth (COLO 205 colon)	growth (DU-145 prostate)	growth (K-562 leukemia)	growth (MALME-3M melanoma)	growth (MDA-MB-231 breast)	growth (RXF 393 renal)	growth (SF-268 CNS)	growth (SF-295 CNS)	growth (SF-539 CNS)	growth (UACC-257 melanoma)	growth (M14 melanoma)
COc1ccc(-c2nc3sc(-c4ccccc4)cn3n2)cc1	72%	76.3%	85.8%	50.5%	34.9%	67.6%	29.6%	50.8%	88%	36.7%	83.5%	23.8%	67.6%	47%	75.3%	71.8%	61.8%	75.2%	71.8%	28.4%
CCOC(=O)NCCc1ccccc1	101%	107%	93.2%	99.7%	112%	82%	98.1%	89.6%	112%	112%	118%	91.4%	110%	116%	115%	114%	98.3%	111%	100%	110%
C#C[C@]1(O)CC[C@H]2[C@@H]3CC=C4c5sc(Nc6cc(F)ccc6F)nc5CC[C@]4(C)[C@H]3CC[C@@]21C	4.23% (active)	49%	50.9%	0.529% (active)	-54.4% (active)	13.1%	1.36% (active)	56.7%	-71.9% (active)	8.29% (active)	-30.6% (active)	4.14% (active)	-19.9% (active)	-20.6% (active)	-58.5% (active)	0.557% (active)	-41.9% (active)	-88.7% (active)	0.483% (active)	-22.1% (active)
Cc1ccc(-c2nc(SCC(=O)Nc3nc(-c4ccc(Cl)cc4)cs3)[nH]c(=O)c2C#N)cc1	95.1%	89.5%	101%	94%	105%	-13.3% (active)	77.5%	86.7%	93.2%	117%	103%	97.1%	109%	110%	114%	98.1%	101%	117%	88%	91.7%
Cc1nc2ccccc2c(/C=C/c2ccc(Cl)cc2)c1C(=O)/C=C/c1cccs1	67.8%	81.2%	87.4%	94.9%	66.7%	64.1%	57.4%	88.1%	87.4%	82%	79%	44.7%	107%	75.8%	83.7%	78.8%	82%	99.5%	79.9%	82%
CCCCn1c(=O)c(-c2cc(-c3ccc(Cl)cc3)nc(-c3ccc(Cl)cc3)c2)cc2cc(C)ccc21	101%	105%	95.5%	102%	106%	103%	94.9%	98.2%	102%	111%	112%	99.3%	105%	92.8%	105%	98%	99.1%	97.9%	100%	102%
COc1ccc(/C=C2\Oc3cc(OCCN4CCC(Cc5ccccc5)CC4)ccc3C2=O)cc1OC	68.6%	69.6%	96.2%	78.6%	66.5%	47.7%	78.2%	86.7%	78.4%	19.1%	82.5%	7.36% (active)	52.7%	53.5%	48%	79.8%	82.6%	83%	73.3%	30.2%
COc1cccc(-c2nc(-c3ccc(NC(=O)C(C)C)cc3)[nH]c2-c2ccnc(Br)c2)c1	51.3%	43.5%	43.7%	24.1%	31.8%	43.4%	19.5%	38.8%	-14.1% (active)	30.1%	61.4%	1.17% (active)	34.4%	52.3%	-31% (active)	51.6%	-42.9% (active)	16%	52.8%	40.2%
Brc1c[n+](Cc2ccc3ccccc3c2)cn1Cc1ccc2ccccc2c1	9.7% (active)	34.4%	73.8%	48%	20.1%	-24% (active)	13.3%	70%	44.3%	-49.6% (active)	38.5%	10.5%	-4.88% (active)	8.23% (active)	21.6%	14.5%	49.6%	40.1%	-35.4% (active)	1.8% (active)
C/C(=C\C(=O)c1ccc(Cl)cc1)c1ccc(Cl)cc1	83.9%	90.9%	84.9%	88.1%	100%	72.8%	87.8%	95.2%	108%	97.5%	113%	106%	97.5%	89.8%	106%	96.4%	109%	104%	98.4%	104%
COc1ccccc1/C=C1\Oc2cc(OCCN3CCC(Cc4ccccc4)CC3)ccc2C1=O	93.9%	96.9%	85.6%	103%	93%	57.8%	91.7%	96.2%	80%	38.4%	102%	27.6%	76.8%	90.3%	69.9%	84.4%	96.6%	93.8%	95.1%	65.9%
CCN(CC)CCNC(=O)c1cn2ncnc(Oc3ccc(NC(=O)Nc4ccc(Cl)c(C(F)(F)F)c4)cc3)c2c1C	-83.6% (active)	6% (active)	4.06% (active)	-78.5% (active)	-74.4% (active)	-39.1% (active)	-63% (active)	-85.2% (active)	-89.9% (active)	-73.4% (active)	-53.3% (active)	-79.1% (active)	-81.1% (active)	-94.6% (active)	-36.3% (active)	-64.6% (active)	-87.4% (active)	-93.1% (active)	-83.2% (active)	-83.3% (active)
c1ccc(Cc2nn3cc(-c4ccccc4)nc3s2)cc1	97.8%	117%	98.4%	104%	102%	109%	80.1%	91.3%	86.3%	118%	99%	93.8%	111%	109%	129%	98%	97.8%	106%	108%	90.3%
Cc1cc2[nH]c(=O)c3c4ncccc4cn3c2cc1C	70%	51.8%	29.9%	59%	-33.9% (active)	83.3%	-23.7% (active)	49.8%	7.03% (active)	14.8%	35.6%	3.34% (active)	70.1%	28.8%	18.1%	41.7%	-14.7% (active)	26.7%	108%	67.3%
N[C@@H](Cc1ccccc1)[C@@H](O)C(=O)NCc1ccc(F)cc1	106%	103%	104%	119%	103%	94.9%	95.9%	104%	98.5%	111%	110%	97%	107%	100%	118%	95.7%	95.5%	105%	107%	101%
CCOC(=O)c1cnn2c3ccccc3n(S(=O)(=O)c3ccc(OC)cc3)c12	28.2%	19.9%	53.7%	35%	18.4%	59.9%	20.6%	28.5%	40.5%	-19.4% (active)	14.8%	11.2%	60.7%	10.2%	-6.6% (active)	44.7%	14.1%	-3.57% (active)	80.1%	25.3%
